The results in this text go back to PubChem BioAssay (NCI).

About 83,000 compounds went through this panel and 20% of them were active in at least one assay; those are over-represented in the sample as a whole.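 Results are percent growth after 48 hours of single-concentration exposure. 100 means growth as in untreated cells, lower positive values show inhibition; negative values down to -100 show cell death.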 A number with no mark means an inactive call. The source made the active and inactive calls. How the source made its calls: active means growth percent below 10; inactive means the rest.

Test in all cases: NCI-60 one-dose screen, 48 h (100 = growth as untreated, 0 = no growth, -100 = all killed)
Settings in all cases: 10 µM

Assay [1] has as its system NCI-H23 lung.
The subject of assay [2] is NCI-H226 lung.
Assay [3] concerns NCI-H322M lung.
In assay [4] the test system is HOP-62 NSCLC.
Assay [5] concerns NCI-H460 lung.
Assay [6] has as its system NCI-H522 lung.
For assay [7], the system named is A549/ATCC NSCLC.
Assay [8] concerns 786-0 renal.
Assay [9] relates to COLO 205 colon.
The subject of assay [10] is DU-145 prostate.

On to `CC(=O)n1c(-c2ccc(Cl)c(Cl)c2)cn(-c2ccc(Cl)cc2)c1=O`, for which the growth in assay [1] was 27.5%; in [2] it was 76.2%; in assay [3], 69%; in [4] it was -29.1% (active); in assay [5], 3.52% (active); in [6], 36.7%. In addition, the growth in [7] is -10.1% (active); in assay [8], 2.32% (active); in [9], -19.2% (active); in assay [10] it was 0.358% (active).

As for `CCC(=O)N1C/C(=C/c2ccc(OC)cc2)C(=O)/C(=C/c2ccc(OC)cc2)C1`, the growth was 63.9% in assay [1]; 29.5% in assay [2]; 111% in [3]; 20.5% in [4]; 61.4% in [5]; 20.6% in assay [6]. The growth in [7] is 32%; in assay [8], 4.83% (active); in assay [9], 27.2%; in [10] it was 18.7%.

Turning to `COc1ccc(Cl)cc1C(=O)Nc1nc2ccc(Cl)cc2s1`, the growth is 90.5% in [1]; 89.2% in assay [2]; 85.6% in assay [3]; 89.4% in assay [4]; 93.7% in assay [5]; 99.4% in [6]. Also, the growth in assay [7] is 76.7%; in assay [8], 75.8%; in assay [9] it was 82.8%; in assay [10] it was 94.9%.

`CC(C)=CCc1cc(O)cc2c1OC(C=C(C)C)C1=C2C(=O)C2=C(C1=O)S(=O)(=O)CCN2` (stereo not given): the growth is 28.6% in [1]; 59.8% in [2]; 5.2% (active) in [3]; 35% in [4]; 31.4% in assay [5]; 7.19% (active) in assay [6]. The growth in [7] is 70.1%; in assay [8], 80%; in assay [9], 43.4%; in assay [10], 56.4%.

On to `CN1CCCNc2c(c(=O)c2=O)NCCCN(C)CCCNc2c(c(=O)c2=O)NCCCN(C)CCCNc2c(c(=O)c2=O)NCCCN(C)CCCNc2c(c(=O)c2=O)NCCCN(C)CCCNc2c(c(=O)c2=O)NCCCN(C)CCCNc2c(c(=O)c2=O)NCCCN(C)CCCNc2c(c(=O)c2=O)NCCC1`, for which the growth is 46.8% in assay [1]; 74.6% in assay [2]; 44.8% in assay [3]; 49.1% in assay [4]; 32.1% in [5]; 56.1% in assay [6]. Also, the growth in assay [7] was 37.1%; in assay [8], 54.3%; in assay [9] it was 13.9%; in assay [10] it was -30.2% (active).

For the molecule `O=C(CCCCC[P+](c1ccccc1)(c1ccccc1)c1ccccc1)NC(COC(=O)C(Cl)Cl)(COC(=O)C(Cl)Cl)COC(=O)C(Cl)Cl`, the growth in assay [1] is 108%; in [2], 102%; in assay [3] it was 99.5%; in assay [4], 96.1%; in [5] it was 106%; in assay [6], 126%. Moreover, the growth in [7] was 96.5%; in assay [8] it was 99.6%; in [9], 98.1%; in assay [10] it was 114%.

`O=C(N/N=C/c1ccccc1O)C(O)(c1ccccc1)c1ccccc1`: the growth in assay [1] was 64.1%; in assay [2] it was 71.1%; in assay [3], 46%; in assay [4], 59%; in assay [5], 27.4%; in assay [6], 27.9%. For the same molecule, the growth in assay [7] is 52.8%; in assay [8], 61.7%; in assay [9], 35.5%; in assay [10], 59.9%.

Regarding `COc1ccc(-c2nc3sc(-c4ccc(OC)cc4)c(-c4ccc(OC)cc4)n3c2/C=C/c2ccc(C(C)C)cc2)cc1`, the growth in assay [1] is 95.6%; in [2], 90.9%; in assay [3], 96.5%; in assay [4], 95.1%; in assay [5], 101%; in assay [6], 76.5%. Besides, the growth in assay [7] was 95.2%; in [8] it was 99.2%; in [9], 107%; in assay [10] it was 115%.

As for `C=C(C(=O)c1ccccc1)C(NC(C)(C)C)c1ccccc1` (stereo not given), the growth is 31.9% in assay [1]; 67.9% in assay [2]; 98.6% in [3]; 47.5% in assay [4]; 26.9% in assay [5]; -83.9% (active) in assay [6]. For the same molecule, the growth was 43.2% in assay [7], 23.1% in [8], -77% (active) in assay [9] and 20.6% in assay [10].

With `CC(=O)c1nc2ccccc2n1CCN1CCN(C)CC1`, the growth in assay [1] is 46.2%; in assay [2] it was 90.9%; in [3], 31.9%; in [4], 41%; in assay [5], 13.1%; in assay [6], 0.166% (active). The growth in assay [7] was 31.2%; in [8] it was 78.6%; in assay [9], 2.73% (active); in assay [10], -3.03% (active).

With `COc1ccc(/C(=C2\O[C@@H]([C@H]3COC(C)(C)O3)[C@H]3OC(C)(C)O[C@@H]23)c2cc(OC)c(OC)c(OC)c2)cc1O`, the growth in assay [1] is 72.3%; in assay [2], 108%; in assay [3] it was 34.8%; in [4] it was 48.5%; in assay [5], 79.4%; in [6], 43.4%. The growth was 84.2% in assay [7], 101% in assay [8], 121% in [9] and 34.8% in assay [10].

`Nc1ccc2c(c1)C1(CCC2)NC(=O)NC1=O` (stereo not given): the growth in [1] is 103%; in assay [2] it was 92.1%; in assay [3] it was 103%; in assay [4], 101%; in assay [5], 103%; in assay [6] it was 98.6%. For the same molecule, the growth was 99.5% in assay [7], 100% in assay [8], 105% in assay [9] and 114% in assay [10].
